In paper PMC4336329 (PLoS ONE, 2015):
About 14,000 (4.5%) of roughly 310,000 compounds showed an effect of 50% or more. Effects have a minus sign here. This excerpt belongs to a sample that is enriched for strong results.

Target: human ether-à-go-go-related gene (hERG) potassium channel (human, UniProt Q12809)
Experiment: primary screen, population patch clamp on CHO cells stably expressing hERG; higher = less effect of the substance
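Also: peak tail current of the secondary pulse compared with the same well before compound.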

human ether-à-go-go-related gene (hERG) potassium channel, sequence (Q12809 whole entry, looked up): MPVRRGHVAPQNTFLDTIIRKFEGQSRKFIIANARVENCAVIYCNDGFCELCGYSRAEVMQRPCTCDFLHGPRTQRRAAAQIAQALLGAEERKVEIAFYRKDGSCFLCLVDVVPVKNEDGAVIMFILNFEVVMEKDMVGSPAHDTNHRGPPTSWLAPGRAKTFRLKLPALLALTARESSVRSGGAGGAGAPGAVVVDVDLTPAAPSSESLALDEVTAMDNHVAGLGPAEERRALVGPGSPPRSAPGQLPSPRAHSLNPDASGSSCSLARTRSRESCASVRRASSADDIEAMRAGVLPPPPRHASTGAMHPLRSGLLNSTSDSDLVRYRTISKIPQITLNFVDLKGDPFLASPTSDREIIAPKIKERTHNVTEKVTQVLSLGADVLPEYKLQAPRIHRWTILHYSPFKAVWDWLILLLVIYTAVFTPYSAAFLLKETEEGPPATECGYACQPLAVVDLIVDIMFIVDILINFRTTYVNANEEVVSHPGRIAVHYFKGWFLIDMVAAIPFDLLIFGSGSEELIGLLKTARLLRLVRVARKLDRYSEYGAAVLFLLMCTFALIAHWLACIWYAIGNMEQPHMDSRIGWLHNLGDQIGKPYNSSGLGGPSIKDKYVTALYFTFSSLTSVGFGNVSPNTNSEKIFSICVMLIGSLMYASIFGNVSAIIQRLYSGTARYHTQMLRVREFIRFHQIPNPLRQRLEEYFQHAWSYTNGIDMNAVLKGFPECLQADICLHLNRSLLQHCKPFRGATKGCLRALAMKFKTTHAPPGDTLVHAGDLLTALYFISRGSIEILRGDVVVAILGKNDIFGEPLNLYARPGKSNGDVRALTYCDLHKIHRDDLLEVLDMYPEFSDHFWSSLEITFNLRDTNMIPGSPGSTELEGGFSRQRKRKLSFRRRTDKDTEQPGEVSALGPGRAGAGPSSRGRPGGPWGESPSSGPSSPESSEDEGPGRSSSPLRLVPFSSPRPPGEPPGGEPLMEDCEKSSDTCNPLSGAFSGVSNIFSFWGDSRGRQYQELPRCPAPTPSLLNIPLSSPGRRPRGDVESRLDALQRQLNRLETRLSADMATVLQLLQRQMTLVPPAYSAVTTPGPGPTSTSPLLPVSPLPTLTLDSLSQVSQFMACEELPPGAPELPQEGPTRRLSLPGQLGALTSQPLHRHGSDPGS

SMILES	hERG current change (%, negative = inhibition) at 10uM [%]
Cc1cc(=O)[nH]c(/N=C(\N)Nc2ccc(SC(F)F)cc2)n1	-15.8
CC(C)OCC(O)CN1CCN(CCN2C(=O)c3cccc4cccc(c34)C2=O)CC1.Cl (centres unmarked)	-51.7
COc1ccc2nc(NC(=O)C3CCN(S(=O)(=O)c4cccs4)CC3)sc2c1	-13.6
Cc1ccc2nc(SCC(=O)N3CCN(c4ccccc4)CC3)nc(=O)n2c1	-47.5
CSc1ccc(CN2CCC(CO)(CCOc3ccccc3)CC2)cc1	-78.4
O=C(Cc1coc(-c2ccc(F)cc2)n1)Nc1ccccc1	-15.4
COC(=O)c1ccc(Nc2nc(C)cc(C)n2)cc1	10.9
Cc1ccc2c(c1)C1CN(C)CCC1N2S(=O)(=O)c1ccc(C#N)cc1 (centres unmarked)	-72.8
COc1ccccc1NC(=O)NCC(=O)Nc1c(C)cccc1C	30.5
CN1CCN(C(=O)CCCOc2cc(=O)n(C)c3ccccc23)CC1	0.874
C#CCOCCOCCOCCNc1nc(N2CCN(C(=O)[C@H](C(C)C)n3cc(CCO)nn3)CC2)nc(N2CCN(C(=O)[C@H](C(C)C)n3cc(CCO)nn3)CC2)n1	2.97
O=C(CCCNS(=O)(=O)c1cccc2nsnc12)NCCc1ccccc1	5.61
O=C(N/N=C/c1cccc([N+](=O)[O-])c1)C1CC(=O)N(c2ccc(Cl)cc2)C1 (centres unmarked)	-82.1
Cc1cc(N2CCN(C(=O)OC(C)(C)C)CC2)n2ncnc2n1	-27.5
Cl.O=C1c2cccc3cccc(c23)C(=O)N1CC1CCN(CC(O)COCc2ccc3c(c2)OCO3)CC1 (centres unmarked)	-75.3
CN(C)S(=O)(=O)c1ccc(Cl)c(NC(=O)CSc2nc3c(cc2C#N)C(=O)CC(C)(C)C3)c1	-65.3
O=C(NC1CCCC1)C(c1cc2c(cc1[N+](=O)[O-])OCO2)N1CCCC1 (centres unmarked)	20.6
Cc1cccc(/C=N/NC(=O)c2cccc(NC(=O)c3ccccc3)c2)n1	0.172
CN=C1S/C(=C\c2ccc(Cl)cc2)C(=O)N1C	27
OCCC1CN(Cc2ccccn2)CCN1C1CCCC1 (centres unmarked)	9.91
COc1ccc(C(=O)NC(=S)NCc2cccnc2)cc1[N+](=O)[O-]	-12.3
CCCC(C)NC(=O)C1CCN(S(=O)(=O)c2ccccc2)CC1 (centres unmarked)	-12
O=C(O)C(=O)O.O=C(c1ccco1)N1CCN(Cc2ccccc2F)CC1	3.7
CCOC(=O)Cc1csc(NC(=O)c2ccc(S(=O)(=O)N3CCCCC3)cc2)n1	-42.2

SMILES	hERG current change (%, negative = inhibition) at 10uM [%]
C=CCNC(=O)CN(CCc1ccccc1)S(=O)(=O)c1ccccc1	-17.6
O=C(Nc1ccccc1Oc1cccnc1)C1CCCN(Cc2ccccc2O)C1 (centres unmarked)	-57.2
Cc1cccc(Nc2sc(C(=O)c3cc4cc(Cl)ccc4o3)c(N)c2C#N)c1	-2.78
O=C(Cc1ccsc1)N1CCc2c([nH]c3ccccc23)C1c1ccccn1 (centres unmarked)	4.87
O=C(Cc1c(F)cccc1Cl)NCCc1c[nH]c2ccccc12	8.99
CCN1CCN(S(=O)(=O)c2ccc(Cl)c(C(=O)Nc3ccc(OC(F)F)cc3)c2)CC1	-70.4
CN(C)c1ccc(/C=C/c2nc3ccccc3s2)cc1	17.7
O=C(Nc1ccc2c(c1)OCCO2)C1CCCN(S(=O)(=O)c2cccc3nsnc23)C1 (centres unmarked)	4.93
CCCN(CCC)CCCNC(=O)c1cn(CC)c2ccc(S(=O)(=O)N3CCc4ccccc4C3)cc2c1=O	-69.9
COc1cccc(C(=O)C2=NN(C(C)=O)CC2c2ccco2)c1 (centres unmarked)	-15.8
CCOc1ccc(NC(=O)CCN2CCN(S(=O)(=O)c3ccc(OC)cc3)CC2)cc1	-28.8
CCOc1ccc(CCNC(=O)C2CCCN(c3nn4c(=O)cc(C)nc4s3)C2)cc1 (centres unmarked)	-24.2
CCCN1CCN(CCCNC(=O)c2cc3c(=O)[nH]c4ccc(C)cc4c3s2)CC1	-29.5
O=C(C1CC(=O)N(c2ccc(Cl)cc2)C1)N1CCCCCC1 (centres unmarked)	-8.92
Cc1ccc(-c2nc3ccccc3c(C(=O)NCc3cccs3)c2C)cc1	-5.33
Cc1cc(OCC(=O)OCC(=O)Nc2cc(C(F)(F)F)ccc2N2CCOCC2)ccc1Cl	11.1
Cc1ccccc1CN1CCC(C(=O)Nc2ccc(Oc3cccnc3)cc2)CC1	-48.6
Cc1cccc(NC(=O)N(Cc2cc3cc(C)ccc3[nH]c2=O)CC2COCCO2)c1 (centres unmarked)	6.43
CC1(C)CC(OC(=O)c2ccccc2)CC(C)(C)N1	9.14
O=C(CSc1nnnn1-c1ccc(Cl)cc1)NNC(=O)c1ccc([N+](=O)[O-])cc1	-23.2
COc1ccc(C(=O)Nc2ncccc2C)cc1S(=O)(=O)N1CCCc2ccccc21	9.01
O=c1cc2c(nn1Cc1ccc(Cl)cc1)-c1ccccc1CC2	-13.6
CC(C)NCCCOc1ccc(Cl)cc1Br.O=C(O)C(=O)O	-54.4
